High-throughput results from PubChem.
Shown are actives, neighbours in structure and some others; about 2.3% of the full set was active somewhere.
12-LOX inh: Primary qHTS assay for inhibitors of human arachidonate 12S-lipoxygenase (ALOX12): Round 2 | 1.1% of 580,000 active | purified 12hLO, xylenol orange hydroperoxide absorbance | Potency, µM (top dose mostly 108 µM), inactives show at the highest dose activity change, negative = inhibition, hits mostly inhibitors | AID 1671190, 2021 | Polyunsaturated fatty acid lipoxygenase ALOX12 (Homo sapiens), P18054; further: on the % scale 0 is the no-effect control and ±100 the full control effect
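Purified human 12hLO at 150 nM in 25 mM Hepes, 0.01% Triton X-100, pH 7.0, preincubated 15 min at room temperature with compound. Reaction started with 40 uM arachidonic acid, 30 min at room temperature. Hydroperoxide measured by Fe-xylenol orange, 573/405 nm absorbance ratio.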
Glioma ERSR ind: qHTS for Inducers of the Endoplasmic Reticulum Stress Response (ERSR) in Human Glioma: qHTS; U87-MG GRP78 promoter luciferase reporter, 16 h; 0.02% of 420,000 active; AID 602332, 2012; Potency, µM, inactives show at the highest dose activation, usual class: activators; further: series mostly up to about 76 µM; % of control where 0% means no effect; nearly all actives have a fitted effect of over 35% in size
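Stably transfected U87-MG human glioma cells carrying a GRP78-based luminescent sensor were seeded at 1000 cells/well, pin-dosed with compounds and incubated 16 h. Luciferase reagent was then added, and end-point luminescence was read after 10 min at room temperature.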
PTHR1 agonist: qHTS for PTHR1 Agonists: Primary Screen | Parathyroid hormone/parathyroid hormone-related peptide receptor (Homo sapiens), Q03431 | HEK293 GP2 PTHR1 cells, GloSensor cAMP luminescence, 1 h | Potency, µM (top dose mostly 115 µM), for inactives: at the top dose activation, hits mostly activators | 0.075% of 410,000 active; further: nearly all actives have a fitted effect of over 55% in size
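HEK-293-derived GP2 cells expressing PTHR1 and a GloSensor cAMP reporter, 3,000/well, plated overnight, given luciferin plus IBMX (each 0.5 mM as added) for 1 h at 37 °C, then compound for 1 h at 37 °C. Luminescence was read after 15 min at room temperature.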
GLP-1R agonist: qHTS of GLP-1 Receptor Agonists; Glucagon-like peptide 1 receptor (Homo sapiens), P43220; HEK293 GLP-1R CRE-luciferase, luminescence, 4-6 h; cells express a hypersensitive GLP-1R form; Potency, µM (doses to about 45.6 µM), for the others: at the top dose activation, hits mostly activators; 0.007% of 380,000 active; AID 624172, 2012; further: % of control where 0% means no effect
Target sequence (P43220 whole entry, looked up): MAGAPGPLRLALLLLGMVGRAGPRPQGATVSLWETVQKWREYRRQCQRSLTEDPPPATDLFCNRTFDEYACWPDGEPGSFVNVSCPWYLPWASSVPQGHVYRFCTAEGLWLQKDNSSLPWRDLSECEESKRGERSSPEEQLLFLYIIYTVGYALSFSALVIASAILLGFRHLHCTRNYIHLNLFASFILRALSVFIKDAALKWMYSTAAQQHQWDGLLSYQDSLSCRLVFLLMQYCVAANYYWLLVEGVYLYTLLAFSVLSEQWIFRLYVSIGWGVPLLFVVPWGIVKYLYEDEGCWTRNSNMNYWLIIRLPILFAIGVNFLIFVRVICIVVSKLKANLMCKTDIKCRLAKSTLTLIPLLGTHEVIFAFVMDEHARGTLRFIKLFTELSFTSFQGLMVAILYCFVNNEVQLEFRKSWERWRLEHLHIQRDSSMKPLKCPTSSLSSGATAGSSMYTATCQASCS
GLP1R inv ag: qHTS of GLP-1 Receptor Inverse Agonists (Inhibition Mode) | Potency, µM (doses to about 38.3 µM), without a hit: at the highest dose activity change, negative = inhibition, most hits filed as inhibitors | HEK293 GLP-1R CRE-luciferase, luminescence, 24 h; GLP-1R form is constitutively active | 1.6% of 410,000 active | Glucagon-like peptide 1 receptor (Homo sapiens), P43220; further: on the % scale 0 is the no-effect control and ±100 the full control effect; nearly all actives have a fitted effect of over 55% in size
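Assay principle: reduced luminescence from a cAMP-responsive reporter in HEK293 cells co-expressing a constitutively active GLP-1R. Conditions: 24 hr compound incubation, 37 deg C, 5% CO2.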
GLS inhibitor: qHTS for Inhibitors of Glutaminase (GLS); Glutaminase kidney isoform, mitochondrial (Homo sapiens), O94925; GLS enzymatic activity, qHTS titration; Potency, µM (highest dose often 45.5 µM), inactives show at the highest dose activity change, negative = inhibition, usual class: inhibitors; 0.21% of 410,000 active; AID 624170, 2012; further: on the % scale 0 is the no-effect control and ±100 the full control effect
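hKGA in 45 mM KH2PO4 pH 8.2, 0.02% Tween-20 with pin-transferred compounds; 1 mM L-glutamine (stock) plus glutamate oxidase/HRP/Amplex Red coupling added. Fluorescence read initially and after 30 min at RT.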
The depositor's hits bear a star; i = inactive; u = inconclusive; x = no result shown; [ ] = remark or other dose. The call rests on the fitted dose curve; in most records, active means well fitted curve in the direction sought with a large enough effect; inconclusive means small, poorly fitted or top-dose-only effect, or another doubt; inactive means no such curve, though single readings can be large; an effect the other way counts as inactive or inconclusive. Potency means the concentration at half of the fitted maximal effect.

SMILES	12-LOX inh	Glioma ERSR ind	PTHR1 agonist	GLP-1R agonist	GLP1R inv ag	GLS inhibitor
COC(=O)c1sc(C(=O)OC)c(C(=O)OC)c1C(=O)OC	-9.1%	-5.4%	i	0.0%	5.3%	1.2%
CC(NC(=O)c1cc(-c2cccs2)nc2ccccc12)C(C)(C)C (configuration not stated)	-38.1%	x	x	x	x	x
Cc1cc(C)cc(NC(=S)NCCO)c1	14.1µM*	x	x	x	x	x
Cc1cc(C(=O)NCCCOC(C)C)c2c(C3CCCN3)noc2n1 (configuration not stated)	14.1µM*	x	x	x	x	x
COc1ccc2cnn(CC(=O)Nc3ccc(F)c(Cl)c3)c(=O)c2c1OC	19.6%	x	x	x	x	x
Cc1cc(C)cc(C(O)c2ncc(-c3ccc(Cl)cc3)[nH]2)c1 (configuration not stated)	-4.0%	-3.1%	-35.1%	5.7%	12.6µM*	5.5%
CN1CCN(c2nc(-c3ccc(Br)cc3)nnc2-c2ccccc2)CC1	5.2%	0.9%	i	24.9%	8.91µM*	-4.0%
Cc1cc(C)c(CNC(=O)c2cc(-c3ccccc3C)cc3c2OCCN3C)c(=O)[nH]1	112µM*	x	x	x	x	x
CCNC(=O)NC(=O)C(C)OC(=O)c1c(C)c(CC)nc2ccccc12 (configuration not stated)	-0.9%	x	x	x	x	x
CCc1sc(C(=O)OCC(=O)c2ccc(OC)cc2OC)cc1C	2.8%	x	x	x	x	x
C[C@@H]1CCCCO[C@@H](CN(C)CC2CCCCC2)[C@@H](C)CN([C@H](C)CO)C(=O)c2cc(NS(=O)(=O)c3ccc(Cl)cc3)ccc2O1	u	0.9%	-21.2%	19.7%	10µM*	-5.1%
COc1ccc(C(=O)Nc2nc3c(s2)C[C@@H]2[C@](C)(CO)[C@H](O)CC[C@@]2(C)[C@@H]3CC(=O)N2CCOCC2)cc1	89.1µM*	x	x	x	x	x
COc1ccc(C)cc1Nc1n[n+](-c2ccccc2)c(-c2cc(OC)c(OC)cc2Br)s1	39.8µM*	-5.1%	i	-0.6%	u	19.1%
CC(C)(C)c1ccc(Oc2cccc(C3CC(=O)C(C4NCCc5ccccc54)C(=O)C3n3cncn3)c2)cc1 (configuration not stated)	23.5%	1.0%	-3.5%[57.5 µM]	-4.7%	6.31µM*	2.0%
COc1ccc(CN(C)CC2CCCN(CCc3ccc(Cl)cc3)C2)cc1OC (configuration not stated)	0.0%	-2.4%	-16.9%	0.3%	u	-0.2%
O=C(NCc1ccccc1Cl)c1ccc(CS(=O)(=O)c2ccccc2)o1	-8.5%	-6.8%	-16.0%	-2.5%	3.1%	-9.5%
CCOC(=O)/C(=N\Nc1ccc(Br)cc1)N1CCN(c2ccccc2OC)CC1	-23.4%	-7.0%	i	0.9%	2.24µM*	-18.5%
Oc1cc(O)cc(C=Cc2ccc(O)c(O)c2)c1	3.06µM*	x	x	x	x	x
COCCN1C2=C(C(=O)CC(C)(C)C2)C(c2cccc(O)c2)C2=C1CC(C)(C)CC2=O	-7.9%	x	x	x	x	x
COc1cc(CN2CCC3(CCN(CC4CC4)CC3)C(CO)C2)ccc1F (configuration not stated)	49.1%	x	x	x	x	x
CCOc1ccc(C(=O)C(CCC(CN(C)C)C(=O)c2ccc(OCC)cc2)CN(C)C)cc1 (configuration not stated)	-12.5%	-13.7%	u	-6.1%	1.58µM*	12.1%
COc1ccc(CN[C@H]2CS(=O)(=O)C[C@@H]2S(=O)(=O)c2cccs2)cc1	39.0%	x	x	x	x	x
CCOc1ccccc1CN1CCC2(CCN(C(=O)Nc3ccccc3)CC2)Oc2ccccc21	25.1µM*	x	x	x	x	x
C[C@H]1CCC[C@]2(C)C[C@H]3OC(=O)C(CN4CCCCCC4)[C@H]3C=C12 (some centres not stated)	12.8%	-11.2%	i	-6.9%	11.2µM*	6.1%
CCC(C)(C)c1ccc(OCC(O)CNCc2ccccc2)c(C(C)(C)CC)c1 (configuration not stated)	44.7µM*	x	x	x	x	x
SMILES	12-LOX inh	Glioma ERSR ind	PTHR1 agonist	GLP-1R agonist	GLP1R inv ag	GLS inhibitor
CCN1CCN(C(c2cccc(OC)c2)c2sc3nc(C)nn3c2O)CC1 (configuration not stated)	-15.0%	-4.6%	-24.6%	-10.7%	2.4%	5.3%
CC(C)n1c(CSCc2ccc(Cl)cc2Cl)n[nH]c1=S	44.7µM*	-3.3%	-91.0%	0.0%	-31.1%[7.66 µM]	u
CCCn1nc(C(=O)OCCOc2ccc(OC)cc2)c2ccccc2c1=O	36.0%	x	x	x	x	x
CN(C)c1ccc(C(C(=O)NC2CCCCC2)N(Cc2ccco2)C(=O)c2snc(C(N)=O)c2N)cc1 (configuration not stated)	-8.4%	-3.1%	-2.7%	5.5%	2µM*	1.0%
COc1cccc(-c2n[nH]c(=S)n2Cc2ccco2)c1	17.8µM*	0.1%	i	2.9%	-7.1%	1.3%
Cn1c(=O)c2c(ncn2CC(O)COCc2ccccc2F)n(C)c1=O (configuration not stated)	22.8%	x	x	x	x	x
C=CCC1(O)CC(C)N(C)CC1C (configuration not stated)	31.2%	x	x	x	x	x
S=C(Nc1ccccc1Cl)NC1CCN(Cc2ccccc2)CC1	-21.9%	-5.0%	i	-19.9%	u	8.9%
Cc1c(Cl)cccc1NC(=S)NCc1ccc(Cl)cc1	34.2%	-9.7%	-41.3%[57.5 µM]	-2.6%	u	-2.7%
CC1(C(=O)Nc2cccc3ncccc23)Cc2ccccc2C(=O)O1 (configuration not stated)	19.8%	x	x	x	x	x
Cc1ccc(NC(=O)CSc2cnc3cc(S(=O)(=O)N4CCCCC4)ccc3n2)cc1	-7.9%	x	x	x	x	x
CN(Cc1ccc(C(=O)NC2CC2)cc1)c1nc2ccccc2o1	-38.4%	x	x	x	x	x
CCc1nc(NCCCN2CCOCC2)c2oc3ccccc3c2n1	u	-3.8%	-24.6%[57.5 µM]	14.2%	9.1%	-2.1%
Cc1ccc(S(=O)(=O)Nc2ccc(Br)cc2/C=N/n2cnnc2)cc1	44.7µM*	-1.0%	4.4%[57.5 µM]	-4.5%	u	16.0%
CCOc1ccc(C(=O)NC(=S)Nc2ccccc2N2CCOCC2)cc1Br	25.1µM*	-6.2%	i	17.6%	u	17.9%
COc1ccc(-c2nnc(SCC(=O)Nc3ccc(C)cc3C)[nH]c2=O)cc1	3.5%	x	x	x	x	x
O=C(c1ccccc1)N1CCN(CC#Cc2ccccc2)CC1	8.3%	0.4%	-46.6%	1.0%	-13.4%	3.8%
COc1ccccc1NC(=O)c1cn(-c2ccccc2)nc1-c1ccccc1	-10.6%	-0.1%	-1.6%	x	u	-5.8%
